CtBP-E1A inh = blocks the CtBP interaction with E1A. actives 0.49% (n = 340,000). AlphaScreen GST-E1A/His-CtBP binding, 1536-well; active compounds read low. activity change, % (test concentration not listed); in the data active = activity change below about -65%; inconclusive = mostly about -30% to -63%
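Homogeneous bead-based format: GST-tagged E1A captured on glutathione donor beads, His-tagged CtBP on nickel acceptor beads; compounds precede bead addition by 2 h at 37 °C.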
TDP1 inh = blocks human tyrosyl-DNA phosphodiesterase 1; actives 0.28% (n = 350,000); Potency, µM (series often up to 130 µM), inactives show at the top dose activity change, negative = inhibition, most hits filed as inhibitors; recombinant TDP1, AlphaScreen DNA substrate cleavage; Q9NUW8; note: potency is the fitted concentration of half-maximal effect; nearly all actives have a fitted effect of over 40% in size
Target sequence (Q9NUW8 whole entry, looked up): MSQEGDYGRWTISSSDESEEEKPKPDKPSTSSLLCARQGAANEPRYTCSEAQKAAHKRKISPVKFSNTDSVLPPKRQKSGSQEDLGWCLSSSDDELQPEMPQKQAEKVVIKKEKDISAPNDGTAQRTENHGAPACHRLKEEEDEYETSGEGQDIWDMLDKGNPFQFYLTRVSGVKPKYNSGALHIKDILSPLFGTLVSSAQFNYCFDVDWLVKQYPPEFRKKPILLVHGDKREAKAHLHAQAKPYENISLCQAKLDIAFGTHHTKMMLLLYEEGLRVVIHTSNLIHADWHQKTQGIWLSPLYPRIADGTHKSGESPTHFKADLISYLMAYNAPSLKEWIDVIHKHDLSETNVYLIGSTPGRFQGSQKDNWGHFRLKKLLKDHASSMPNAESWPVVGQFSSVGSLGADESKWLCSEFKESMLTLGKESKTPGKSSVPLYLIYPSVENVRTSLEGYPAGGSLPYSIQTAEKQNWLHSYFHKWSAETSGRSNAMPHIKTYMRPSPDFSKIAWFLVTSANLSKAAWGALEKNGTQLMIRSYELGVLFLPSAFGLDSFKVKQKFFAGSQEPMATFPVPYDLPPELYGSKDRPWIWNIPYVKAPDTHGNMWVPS
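Signal: AlphaScreen proximity between streptavidin donor and anti-FITC acceptor beads on intact substrate. Reaction: Tdp1 1 nM, substrate 15 nM final, 5 min RT after 15 min compound preincubation.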
Six1-Eya2 blk = Six1/Eya2 interaction inhibition. AID 651725. AlphaScreen GST-Six1/His-Eya2 binding, biochemical; active compounds read low. Q15475+O00167. actives 0.56% (n = 360,000). activity change, % (concentration not given with the values); in the data active = activity change below about -65%; inconclusive = mostly about -30% to -63%
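Six1/Eya2 binding was read as AlphaScreen signal after compounds were pinned into GST-Six1 plus His-tagged Eya2 (5X stock 250/500 nM) in pH 8.0 Tris/NaCl/TCEP buffer, beads added, then incubated 1 h, 37 C, dark.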
IL-1B inflam inh = blocks inflammasome-driven IL-1 beta release; THP-1 LPS/ATP IL-1B secretion, AlphaLISA, 16 h; active compounds read low; activity change, % at 57.5 µM; actives 4.7% (n = 360,000); in the data active = activity change below about -50%; inconclusive = mostly about -30% to -49%
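THP-1 cells pretreated 1 hr with compounds (up to 57.5 uM final), then stimulated with LPS (250 ng/mL final) plus ATP (1.25 mM final); secreted IL-1B measured by AlphaLISA after 16 hr, decreased signal indicating inhibition.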
DT40 TDP1 no CPT = qHTS for Inhibitors of human tyrosyl-DNA phosphodiesterase 1 (TDP1): qHTS in cells in absence of CPT; Potency, µM (top dose mostly 46.2 µM), without a hit: at the highest dose activity change, negative = growth inhibition, actives largely listed as inhibitors; actives 15% (n = 420,000); DT40 Tdp1-/- hTDP1 cells, no CPT, ATP luminescence, 48 h; AID 686978, 2013; note: potency is the fitted concentration of half-maximal effect; nearly all actives have a fitted effect of over 55% in size
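Readout: luminescence from CellTiter-Glo after 30 min in the dark at RT. Cells: DT40 Tdp1-/- with stable hTDP1, 400/well. Exposure: compounds alone, ≥48 hr, 37 °C.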
TDP1 cell CPT = DT40-hTDP1 cell growth loss with CPT; chicken DT40 Tdp1-/-;hTDP1 cells + 20 nM CPT, ATP luminescence, 48 h; Potency, µM (doses to about 46.2 µM), for the others: top-dose activity change, negative = growth inhibition, actives largely listed as inhibitors; actives 12% (n = 420,000); note: potency is the fitted concentration of half-maximal effect; nearly all actives have a fitted effect of over 55% in size
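Cell growth measured by CellTiter-Glo luminescence after a minimum 48 h, 37 C compound exposure with 20 nM CPT in Tdp1-knockout DT40 cells stably expressing hTDP1, seeded 400/well; qHTS titration format.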
* hit, by the source's call; ? = inconclusive; · = no result given; [ ] = dose if it differs, or a comment. Hits are enriched below; roughly 18% of the tested compounds scored in any of these assays. Unless noted, calls come from the whole dose curve; as a rule, active = well fitted curve in the direction sought with a large enough effect; inconclusive = small, poorly fitted or top-dose-only effect, or another doubt; inactive = no such curve, though single readings can be large; an effect the other way counts as inactive or inconclusive. % is set by controls: 0 for no effect and ±100 for the full control effect.

SMILES | CtBP-E1A inh | TDP1 inh | Six1-Eya2 blk | IL-1B inflam inh | DT40 TDP1 no CPT | TDP1 cell CPT
Cc1oc(-c2ccc(Cl)cc2)nc1CN1CCC(C(=O)N2CCN(Cc3ccccc3)CC2)CC1 | -1.9 | 1.0% | -8.6 | -59.8* | ? | ?
CCc1cccc(C)c1NC(=O)COCc1cc(-c2ccc3c(c2)OCO3)on1 | · | 5.0% | · | · | ? | 23.1µM*
COc1ccc(/C=C2\SC(=S)N(CCCC(=O)Nc3cccc(C(=O)O)c3)C2=O)cc1OC | -18.6 | 4.7% | -6.5 | 11.5 | 11.5% | -15.8%
O=C(NC1CCCc2ccccc21)c1ccc2c(c1)sc1nc(-c3ccc(F)cc3)cn12 (stereo unspecified) | · | 0.0% | · | · | ? | ?
CCOC(=O)[C@]12CCCC=C1N(Cc1cccc3ccccc13)C(=O)[C@H](CC(=O)NCC1CCCCC1)C2 | -6.9 | · | -4.3 | 0.0 | 23.1µM* | ?
CCn1c(CC(=O)Nc2ccc(F)cc2)nnc1SCC(=O)Nc1nncs1 | 1.2 | -10.2% | -0.4 | 11.8 | 11.2% | -19.6%
C/C(=N\NC(=O)c1cc2ccccc2cc1O)c1ccc(C)o1 | 4.8 | 3.3% | 0.0 | 16.6 | 14.6µM* | 18.4µM*
CC(=O)/C(=N\Nc1ccccc1Cl)Sc1cccc2cccnc12 | -92.1* | 1.2% | -89.3* | -16.1 | -91.9% | ?
Cc1cccc(N2CCN(C(=O)CCCCCn3c(=S)[nH]c4ccc(N5CCOCC5)cc4c3=O)CC2)c1C | · | 1.0% | 18.0 | -16.4 | 6.51µM* | 16.4µM*
Cn1c(=O)n(C)c2cc(NS(=O)(=O)c3ccccc3)ccc21 | 0.4 | 1.8% | 2.1 | -7.5 | -5.8% | ?
CC(=NNC(=O)c1ccncc1)c1ccc2ccccc2c1O | ? | · | ? | 84.2 | 4.61µM* | 4.11µM*
NC(=O)c1cc(S(=O)(=O)Nc2cccc(F)c2)co1 | 4.4 | 2.5% | 5.1 | -7.4 | -3.2% | 3.7%
C#CCOc1c(Cl)cc(/C=C2/C(=O)ON=C2C)cc1OCC | -3.1 | · | 2.8 | 10.7 | ? | ?
COc1ccc(NC(=O)CSc2nnnn2C2CCCC2)c(OC)c1 | -8.9 | 2.2% | -0.9 | -29.9 | -2.0% | -0.9%
CCCCC[C@H](C)N1C[C@H](COCc2ccccc2)Oc2cc(N3CC[C@@H](O)C3)ccc2S1(=O)=O | -2.5 | · | -14.2 | -11.5 | ? | ?
O=c1[nH]c2cc(Cl)ccc2n(CCNc2ncc(C(F)(F)F)cc2Cl)c1=O | -1.1 | 2.5% | 3.3 | 14.3 | 2.2% | 4.4%
COc1cc(/C=C2/C(=N)N3C(=NC2=O)SN=C3S(=O)(=O)C(C)C)ccc1OS(=O)(=O)c1ccccc1 | · | 4.9% | · | · | · | ·
COc1cc(SC)ccc1C(=O)NCCc1c[nH]c2ccccc12 | -16.6 | · | ? | -64.7* | ? | ?
CSc1ccccc1C(=O)Nc1nc2ccccc2c(=O)[nH]1 | -4.6 | 0.0% | -6.9 | -1.8 | -20.6% | -30.4%
CCCC1(C(=O)OCC)NC(c2ccc(O)cc2)C2C(=O)N(c3cccc(C(C)=O)c3)C(=O)C21 (stereo unspecified) | -1.6 | · | -5.6 | 41.8 | -2.0% | -8.2%
COc1ccc(C(=O)NCCc2ccccn2)cc1S(=O)(=O)Nc1ccc(Br)cc1 | -0.1 | -0.4%[56.1 µM] | 1.9 | -6.2 | -3.6% | -17.4%
CCCC(CCC)=NNC(=O)CN(Cc1ccccc1)S(=O)(=O)c1ccccc1 | -2.6 | 0.0% | -0.9 | -2.2 | 5.4% | 6.1%
N=C1S/C(=C\c2ccc(-c3cccc(Cl)c3)o2)C(=O)N1c1nccs1 | -1.2 | 6.5% | -17.5 | -14.3 | 2.59µM* | 3.26µM*
CC(=O)N1c2ccc(S(=O)(=O)N3CCC(C(=O)Nc4cccc(C)n4)CC3)cc2CC1C (stereo unspecified) | -4.4 | 8.6% | 4.5 | 7.1 | ? | ?
Cc1ccc(NC(=O)c2cc3ccccc3o2)cc1S(=O)(=O)N(C)C | 3.9 | -2.3% | -2.5 | -11.4 | ? | 29.1µM*
SMILES | CtBP-E1A inh | TDP1 inh | Six1-Eya2 blk | IL-1B inflam inh | DT40 TDP1 no CPT | TDP1 cell CPT
CCOc1cc(-c2c(C#N)c(N)nc3c2CCc2ccccc2-3)ccc1O | 2.1 | 1.4% | -2.7 | -17.1 | 14.6µM* | 18.4µM*
NC(=S)N/N=C/c1ccc(/C=N/NC(N)=S)cc1 | · | · | 3.4 | 35.0 | 0.4% | ?
N=C(N)SCc1ccc(Cl)c2ccccc12 | 13.1 | · | 15.4 | -101.1* | ? | ?
COc1cc(NC(=O)c2ccccc2)c(OC)cc1NC(=O)CN1CCCCC1 | -19.2 | 2.5% | -21.5 | ? | 20µM* | ?
CC[n+]1c(/C=C/C=C/N(C(C)=O)c2ccccc2)sc2ccccc21 | 4.3 | 11.4% | 0.0 | 0.0 | 20.6µM* | ?
COc1ccc(C2c3ccc4ccccc4c3Oc3ncn(CCCN(C)C)c(=N)c32)cc1 (stereo unspecified) | -6.1 | · | 9.3 | -95.4* | 4.61µM* | 11.6µM*
COc1cccc(Cn2c(=O)ccc3ccccc32)c1 | · | 7.5% | -0.9 | -0.7 | -18.3% | -19.4%
CCN(CC(=O)N1CCC(C(N)=O)CC1)S(=O)(=O)c1cc(Cl)ccc1Cl | -1.2 | · | 4.9 | 47.4 | -29.1% | 15.0%
COc1ccc(CNc2ccccc2SC)cc1OC | -6.9 | 6.6% | -9.7 | -4.8 | ? | ?
C[C@@H]1CCCCO[C@H](CN(C)C(=O)Cc2ccccc2)[C@@H](C)CN([C@H](C)CO)C(=O)c2cc(NC(=O)Nc3ccccc3)ccc2O1 | 0.0 | · | 23.0 | 30.5 | 29.1µM* | -3.4%
CCC1CCCCN1S(=O)(=O)c1ccc(C(=O)Nc2nnc(-c3cccs3)o2)cc1 (stereo unspecified) | -25.6 | 10.4% | -0.7 | 33.2 | 6.31µM* | 6.31µM*
COc1ccc(-c2c(C)n([O-])c(C)c(-c3ccccc3)[n+]2=O)cc1OC | 8.3 | 2.9% | 2.2 | -8.9 | 0.1% | 7.6%
Cc1ccc(C2(c3noc(CN4CCC(C(=O)N5CCOCC5)CC4)n3)CCCC2)cc1 | · | 6.0% | 6.8 | -8.9 | ? | ?
CCOc1ccc2nc(NC(=O)C3=NN(c4ccccc4)C(=O)CC3)sc2c1 | · | 8.1% | -0.4 | 19.9 | 25.9µM* | ?
COC(=O)C1CCN(Cc2ccc3c(c2)CN(C(=O)c2sc(C)nc2C)CCO3)CC1 | · | · | · | · | -15.4% | -8.5%[9.04 µM]
CSc1nc2ccc(NC(=O)COc3ccccc3F)cc2s1 | · | -0.7% | 7.3 | 25.7 | ? | -14.4%
O=C(CN1CCCC1c1cccs1)Nc1cc(S(=O)(=O)N2CCCC2)ccc1Cl (stereo unspecified) | 5.6 | -1.0% | -0.8 | 9.4 | ? | ?
